Source: PubChem BioAssay (National Center for Advancing Translational Sciences (NCATS))
Hits are enriched below; roughly 0.85% of the tested compounds scored in any of these assays.
GLS inhibitor – blocks human kidney-isoform glutaminase activity. O94925. GLS enzymatic activity, qHTS titration. Potency, µM (doses to about 45.5 µM), for the others: at the highest dose activity change, negative = inhibition, usual class: inhibitors. 410,000 compounds, 0.21% hits; further: potency means the concentration at half of the fitted maximal effect; on the % scale 0 is the no-effect control and ±100 the full control effect
Target sequence (O94925 whole entry, looked up, canonical isoform): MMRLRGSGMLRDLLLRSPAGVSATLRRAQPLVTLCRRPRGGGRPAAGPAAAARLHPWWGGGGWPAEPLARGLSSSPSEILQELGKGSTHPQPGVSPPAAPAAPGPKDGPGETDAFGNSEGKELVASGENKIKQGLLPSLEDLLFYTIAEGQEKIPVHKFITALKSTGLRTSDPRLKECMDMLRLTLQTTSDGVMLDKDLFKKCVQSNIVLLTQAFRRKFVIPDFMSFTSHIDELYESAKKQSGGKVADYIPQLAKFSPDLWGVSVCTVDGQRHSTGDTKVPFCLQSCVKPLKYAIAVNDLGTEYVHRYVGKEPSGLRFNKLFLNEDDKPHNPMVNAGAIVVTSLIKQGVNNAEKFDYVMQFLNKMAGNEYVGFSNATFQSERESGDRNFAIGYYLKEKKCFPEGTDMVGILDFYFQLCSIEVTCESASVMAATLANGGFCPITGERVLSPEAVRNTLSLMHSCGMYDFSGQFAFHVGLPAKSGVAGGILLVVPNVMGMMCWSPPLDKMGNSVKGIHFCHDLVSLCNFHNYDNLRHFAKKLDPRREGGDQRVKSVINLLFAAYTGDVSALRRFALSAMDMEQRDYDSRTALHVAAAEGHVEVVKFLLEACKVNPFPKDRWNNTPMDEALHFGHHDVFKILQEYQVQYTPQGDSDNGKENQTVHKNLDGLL
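Compounds were pin-transferred onto hKGA, after which L-glutamine (1 mM solution) and a detection mix of glutamate oxidase, HRP and Amplex Red were added. Initial and 30 min RT fluorescence reads were collected.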
IDH1 R132H inh – blocks human mutant IDH1 R132H enzyme; IDH1-R132H enzyme, NADPH consumption, diaphorase/resazurin fluorescence; O75874; 390,000 compounds, 0.093% hits; AID 602179; Potency, µM (series often up to 76.6 µM), for inactives: at the top dose activity change, negative = inhibition, usual class: inhibitors; further: potency means the concentration at half of the fitted maximal effect; on the % scale 0 is the no-effect control and ±100 the full control effect; nearly all actives have a fitted effect of over 65% in size
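IDH1-R132H (0.5 ug/mL dispensed) in pH 7.5 Tris buffer was preincubated 30 min with compound, then given a substrate mix of 0.016 mM NADPH and 2 mM alpha-KG for 80 min at room temperature; remaining NADPH was read by diaphorase/resazurin fluorescence.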
CCT chaperon mod – modulators of cytosolic chaperonin (CCT/TRiC) activity; purified chaperonin ATPase assay, HTRF ADP detection, 30 min; activity change, % (concentration not given with the values), hits read low; 360,000 compounds, 0.3% hits; in the data active means activity change below about -30%; further: on the % scale 0 is the no-effect control and ±100 the full control effect
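We incubate TRiC, 40 or 20 nM final, with library compounds at 76 uM and 10 uM ATP for 30 min at 37 °C. ADP formed is detected with Transcreener HTRF reagents after 30 min at room temperature.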
pAkt inh – blocks phosphorylation of Akt. Neuro2A IGF-stimulated pAkt S473 HTRF, 20 min; active compounds read low. activity change, % for hits at 50 µM. 360,000 compounds, 0.32% hits; in the data active means activity change below about -80%; inconclusive means mostly about -51% to -80%; further: on the % scale 0 is the no-effect control and ±100 the full control effect
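Neuro2A cells (4,500/well, DMEM with 0.5% FBS) were treated with compound at a single 50 µM final concentration, stimulated with 6 nM IGF for 20 min at 37 °C, and lysed. Phospho-Akt Ser473 was read by HTRF as 665/615 ratio ×10^4.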
MmCpn inh – M. maripaludis TRiC chaperonin inhibition; 330,000 compounds, 0.031% hits; Potency, µM (highest dose often 76.9 µM), inactives show top-dose activity, negative = inhibition, actives largely listed as inhibitors; AID 504842; purified Mm-Cpn ATPase, ADP Transcreener TR-FRET; further: potency means the concentration at half of the fitted maximal effect; on the % scale 0 is the no-effect control and ±100 the full control effect; nearly all actives have a fitted effect of over 80% in size
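Measured: ADP formation by purified Mm-CPN. Conditions: 25 nM protein, 10 uM ATP, Tris pH 7.4 with Mg2+, K+ and DTT, 37°C for 30 min. Detection: Transcreener HTRF after 30 min at room temperature.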
GRP78 ERSR act – inducers of ER stress response in human glioma cells; U87-MG GRP78 promoter luciferase reporter, 16 h; Potency, µM, inactives show top-dose activation, hits mostly activators; 420,000 compounds, 0.02% hits; further: potency means the concentration at half of the fitted maximal effect; series mostly up to about 76 µM; % of control where 0% means no effect; nearly all actives have a fitted effect of over 35% in size
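Stably transfected U87-MG human glioma cells carrying a GRP78-based luminescent sensor were seeded at 1000 cells/well, pin-dosed with compounds and incubated 16 h. Luciferase reagent was then added, and end-point luminescence was read after 10 min at room temperature.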
Resorufin autofl – interferes with resorufin fluorescence in IDH1 counter-screen; shares compounds with IDH1 R132H inh; Resorufin detection reagent fluorescence interference, cell-free; inhibition of signal, % at 51.2 µM; 750 tested, under 10 active;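 further: 0% = wells with normal resorufin and full inhibition = wells lacking resorufin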
IDH1 WT – selectivity of mutant IDH1 inhibitors: human wild-type IDH1 | shares compounds with IDH1 R132H inh | WT IDH1 enzyme, NADPH diaphorase/resazurin fluorescence | Potency, µM (doses to about 115 µM), for inactives: at the top dose activity change, negative = inhibition, hits mostly inhibitors | 750 compounds, 9% hits | AID 623995;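 further: potency means the concentration at half of the fitted maximal effect; 0% = full WT IDH1 enzyme control and full inhibition = no enzyme wells; nearly all actives have a fitted effect of over 55% in size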
mIDH1 confirm – confirmation of human mutant IDH1 inhibitors; shares compounds with IDH1 R132H inh; IDH1 R132H enzyme, NADPH diaphorase/resazurin fluorescence; Potency, µM (top dose mostly 76.6 µM), inactives show at the top dose activity change, negative = inhibition, most hits filed as inhibitors; 750 compounds, 83% hits; AID 624002; further: potency means the concentration at half of the fitted maximal effect; nearly all actives have a fitted effect of over 50% in size
Starred values were filed as active, the others as inactive; i = inactive; ? = inconclusive; nt = no result shown. Unless noted, the call rests on the fitted dose curve; in most records, active means well fitted curve in the direction sought with a large enough effect; inconclusive means small, poorly fitted or top-dose-only effect, or another doubt; inactive means no such curve, though single readings can be large; an effect the other way counts as inactive or inconclusive.

SMILES | GLS inhibitor | IDH1 R132H inh | CCT chaperon mod | pAkt inh | MmCpn inh | GRP78 ERSR act | Resorufin autofl | IDH1 WT | mIDH1 confirm
O=C(c1cnccn1)N1CCC2(CC1)CN(C(c1ccccc1)c1ccccc1)C2 | nt | nt | nt | nt | nt | 0% | nt | nt | nt
COC(=O)[C@@]12CCCCN1[C@H](c1ccc(-c3ccc(F)cc3)c(OC)c1)[C@@H]1C(=O)N(C)C(=O)[C@@H]12 | 6% | 40µM* | 0 | i | -1% | -2% | -3 | 3% | 6.3µM*
Cc1ccc(-c2cc(C(F)F)n3ncc(C(=O)N4CCCCC4c4cccnc4)c3n2)cc1 (configuration not stated) | -19% | ? | -14 | i | 0% | -3% | -5 | 6% | 35µM*
CCN1C(=O)[C@H]2[C@@H](c3ccc(-c4ccc(OC)cc4)c(OC)c3)N3CCCC[C@@]3(C(=O)OC)[C@H]2C1=O | -1% | ? | 0 | i | -3% | 1% | 5 | -5% | 13µM*
Oc1cc(-c2nc3ccccc3s2)cc2c1OCCN(Cc1cccn1-c1ccccn1)C2 | nt | nt | nt | nt | nt | -11% | nt | nt | nt
COc1cc(SC#N)ccc1N=Cc1c(C)[nH]n(-c2ccc(Cl)cc2)c1=O | -1% | ? | -1 | i | -2% | -5% | -1 | 1% | 45µM*
COc1ccc(CCN2C(=O)c3[nH]nc(-c4ccccc4O)c3C2c2cccc(O)c2)cc1OC (configuration not stated) | 17% | -14% | -1 | i | 3% | -4% | nt | nt | nt
O=C(/C=C/c1ccc(F)cc1)NCC1Cc2cccc(-c3ncccn3)c2O1 (configuration not stated) | nt | nt | nt | nt | nt | -3% | nt | nt | nt
O=C1c2ccccc2-c2n[nH]c(=O)c3ccc(N4CCCCC4)c1c23 | -2% | ? | 0 | i | -2% | -2% | -4 | ? | 32µM*
Cc1noc(C)c1CC(=O)NCC1Cc2cc(-c3cccc(OC(F)(F)F)c3)ccc2O1 (configuration not stated) | nt | nt | nt | nt | nt | -2% | nt | nt | nt
COc1ccc(-n2c(CNC(=O)c3c(-c4ccccc4)noc3C)nnc2SC)cc1 | nt | nt | nt | nt | nt | -4% | nt | nt | nt
CCCCN1C(=O)c2[nH]nc(-c3ccccc3O)c2C1c1cc(Br)c(O)c(OC)c1 (configuration not stated) | 1% | 28µM* | nt | nt | nt | -4% | 1 | 40µM* | 8.9µM*
Cc1occc1C(=O)NCCN1Cc2ccccc2OC(c2ccccc2F)C1 (configuration not stated) | nt | nt | nt | nt | nt | -5% | nt | nt | nt
COc1ccc(C)cc1NC1=C(Cl)C(=O)N(C2CCCCC2)C1=O | 0% | 4% | -3 | i | 1% | -6% | nt | nt | nt
CCOc1ccc(C2c3c(-c4ccccc4O)n[nH]c3C(=O)N2Cc2cccnc2)cc1OC (configuration not stated) | 11% | ? | nt | nt | nt | -1% | 1 | -12% | 32µM*
CCOC(=O)CSc1nc2c(sc(=S)n2-c2ccc(OCC)cc2)c(=O)[nH]1 | -15% | 1% | 0 | i | -6% | 1% | nt | nt | nt
Cc1ccc(Nc2nnc(SCC(=O)Nc3ncc(S(=O)(=O)c4ccc([N+](=O)[O-])cc4)s3)s2)cc1 | 13% | 5% | -11 | i | 0% | 0% | nt | nt | nt
Cc1cc(C(C)(C)C)cc(S(=O)(=O)Nc2ccc(O)c(C(=O)O)c2)c1C | 25% | ? | 0 | i | -1% | -2% | 0 | 1% | 28µM*
CCOC(=O)CN(C)C(=O)c1cnn(-c2ncc3c(n2)-c2ccccc2CCC3)c1C | nt | nt | nt | nt | nt | 4% | nt | nt | nt
COc1ccc(N(C)C(=O)c2ccc3c(Cl)c4c(nc3c2)CCCC4)c(OC)c1 | -1% | ? | -4 | i | 1% | -3% | -7 | 0% | 40µM*
O=C(CCc1c[nH]c2ccccc12)N1CCC(n2c(C3CCCO3)nc3cc(C(F)(F)F)ccc32)CC1 (configuration not stated) | nt | nt | nt | nt | nt | -4% | nt | nt | nt
Cc1ccc(C)c(N(C)C(=O)c2cc3c(=O)[nH]c4ccc(C)cc4c3s2)c1 | 2% | 21µM* | -1 | i | -8% | -5% | -3 | ? | 11µM*
O=C1CSC2(C(=O)N(Cc3ccccc3)c3ccccc32)N1c1ccc(Cl)cc1 (configuration not stated) | 0% | ? | nt | nt | nt | 1% | 3 | 11% | 25µM*
CC(C)(C)c1ccc(S(=O)(=O)Nc2ccc(Cc3ccncc3)cc2)cc1 | 12% | ? | -1 | i | -2% | 0% | -1 | -6% | 20µM*
C[C@H]1CN([C@@H](C)CO)C(=O)CCCn2nncc2CO[C@H]1CN(C)S(=O)(=O)c1ccc(Oc2ccccc2)cc1 | -8% | ? | 0 | i | nt | -5% | 2 | 2% | ?
SMILES | GLS inhibitor | IDH1 R132H inh | CCT chaperon mod | pAkt inh | MmCpn inh | GRP78 ERSR act | Resorufin autofl | IDH1 WT | mIDH1 confirm
CCOc1ccc(CN2CCOc3ccc(C(O)c4cccnc4)cc3C2)cc1 (configuration not stated) | nt | nt | nt | nt | nt | -4% | nt | nt | nt
Cc1cnc(-n2ncc(C(=O)NCC(C)(C)N3CCOCC3)c2C)nc1-c1cccs1 | nt | nt | nt | nt | nt | -5% | nt | nt | nt
CCC1CCCCN1C(=O)CSc1nc(N)cc(=O)[nH]1 (configuration not stated) | 0% | -10% | -2 | i | -5% | 16% | nt | nt | nt
CCN(CCO)c1ncnc2c1sc1nc(C(C)C)c3c(c12)CC(C)(C)OC3 | 2% | ? | 1 | i | ? | -1% | -13 | 7.1µM* | 6.3µM*
CCOC(=O)c1ccc(-n2cc(C(=O)c3cccnc3)nn2)cc1 | -5% | 0% | 0 | i | 1% | 3% | nt | nt | nt
Cc1c(C(=O)NCCCc2ccncc2)cnn1-c1ncc2c(n1)-c1ccccc1CC2 | nt | nt | nt | nt | nt | -1% | nt | nt | nt
